The results in this text go back to PubChem BioAssay AID2061313 (National Center for Advancing Translational Sciences (NCATS), 2025).

The structures appear in SMILES notation. Inconclusive results are not listed. Calls of active or inactive are those of the source. Calls come from the whole dose curve; as a rule, active = well fitted curve in the direction sought with a large enough effect; inconclusive = small, poorly fitted or top-dose-only effect, or another doubt; inactive = no such curve, though single readings can be large or run the other way.

The assay has as its target Aldehyde dehydrogenase 1A1 (Homo sapiens) (UniProt P00352). Put plainly: qHTS for Inhibitors of the Aldehyde Dehydrogenase Family (ALDH1A1) Validation screens. The note with it: fluorescence; Potency: ALDH1A1 inhibition validation qHTS; series mostly up to 39.8 µM.
Turning to `CC(C)N(CCC(=O)c1ccc2ccccc2c1)Cc1ccccc1`, the Potency is 70.8 nM (active).

For `CC(C)(C)c1ccc(S(=O)(=O)/C=C/C#N)cc1`, the Potency is 89.1 nM (active).

Turning to `O=c1c(-c2ccc(O)cc2)coc2cc(O[C@@H]3O[C@H](CO)[C@H](O)[C@H](O)[C@H]3O)ccc12`, the Potency result is “inactive”.
